Laboratory results reported in the antibiotic and cytotoxicity screens of Wong et al. (2023).
The campaign covered roughly 39,000 compounds. About 1,500 (3.8%) were called active. Many of the other results were omitted from the sample, so actives are more common in it than they were.

What follows are compounds tested on HSkMC (human skeletal muscle cells) (assay: cytotoxicity call (relative viability < 0.9)). Details: 10 µM.

Question: How did the cytotoxicity call turn out when `Cn1cc(S(=O)(=O)N2CCN(c3ccc(F)cc3)CC2)c(=O)n(C)c1=O` was run?
Answer: inactive

Question: `C[C@H]1CN([C@@H](C)CO)C(=O)Cc2cc(NC(=O)Cc3cn(C)c4ccccc34)ccc2O[C@H]1CN(C)Cc1ccc(Cl)c(Cl)c1` was tested. Which cytotoxicity call did it give?
Answer: active

Question: `C=CC[C@@H](CC(=O)N(CCO)Cc1ccccc1)C(=O)N[C@@H](COC(=O)[C@H](CC=C)CC(=O)OC(C)(C)C)Cc1c[nH]c2ccccc12` was tested. Which cytotoxicity call did it give?
Answer: inactive

Question: For `C=CCC[C@@H](Cc1ccc(F)cc1)C(=O)OC[C@@H](Cc1c[nH]c2ccccc12)NC(=O)[C@@H](CC=C)CC(=O)N(CCO)Cc1ccccc1`, which cytotoxicity call is on record?
Answer: active

Question: For `C[C@@H]1CN([C@H](C)CO)C(=O)Cc2cc(NC(=O)Nc3ccc(F)cc3)ccc2O[C@H]1CN(C)Cc1ccc(C(F)(F)F)cc1`, which cytotoxicity call is on record?
Answer: active

Question: For `C[C@@H]1CCCCO[C@H](CN(C)Cc2ccc(C(=O)O)cc2)[C@H](C)CN([C@H](C)CO)C(=O)c2cc(NC(=O)c3ccccc3)ccc2O1`, which cytotoxicity call is on record?
Answer: inactive

Question: How did the cytotoxicity call turn out when `CC(C)(C)S(=O)N1Cc2cc(C(=O)Nc3ccc(-c4ccccc4)cc3)nc(-c3cccc(-c4cccc(F)c4)c3)c2[C@@H]1CCO` (some centres not stated) was run?
Answer: active

Question: For `CCNC(=O)C[C@H]1C=C[C@H](NC(=O)C2CC2)[C@@H](CO)O1`, which cytotoxicity call is on record?
Answer: inactive

Question: Which cytotoxicity call does the source give for `COc1ccc(S(=O)(=O)Nc2ccc3c(c2)C(=O)N([C@H](C)CO)C[C@H](C)[C@H](CN(C)Cc2ccc(Oc4ccccc4)cc2)O3)cc1` here?
Answer: inactive

Question: `C[C@H](O)[C@H](O)[C@@H](O)[C@@H](O)/C=N/NC(=O)CCCCC(=O)NO` was tested. Which cytotoxicity call did it give?
Answer: inactive

Question: `CC(C)(C)c1cc(NC(=O)Nc2ccc(Oc3ccnc4nc(O)cnc34)cc2F)n(-c2ccccc2)n1` was tested. Which cytotoxicity call did it give?
Answer: active

Question: For `C[C@H]1CN([C@@H](C)CO)C(=O)CCCn2nncc2CO[C@H]1CN(C)S(=O)(=O)c1ccc(Cl)cc1`, which cytotoxicity call is on record?
Answer: inactive

Question: Which cytotoxicity call does the source give for `C[C@H]1CCCCO[C@H](CN(C)C(=O)c2ccccc2)[C@@H](C)CN([C@@H](C)CO)C(=O)c2cc(NC(=O)Nc3ccc4c(c3)OCO4)ccc2O1` here?
Answer: inactive

Question: For `C[C@@H]1CN([C@H](C)CO)C(=O)c2cc(NS(=O)(=O)c3ccc(Cl)cc3)ccc2O[C@@H](C)CCCCO[C@@H]1CN(C)Cc1ccc(C(F)(F)F)cc1`, which cytotoxicity call is on record?
Answer: inactive

Question: `CN(C)/N=N/c1nc[nH]c1C(N)=O` was tested. Which cytotoxicity call did it give?
Answer: inactive

Question: `C=CCOC(=O)[C@@H]1[C@@H]2C=C[C@@]3(O2)[C@@H]1C(=O)N(CCCCCCO)[C@H]3C(=O)N(CC=C)Cc1ccccc1` was tested. Which cytotoxicity call did it give?
Answer: active

Question: For `C[C@@H]1CN([C@H](C)CO)C(=O)c2cc(Br)cnc2O[C@H]1CN(C)S(=O)(=O)c1ccc(F)cc1`, which cytotoxicity call is on record?
Answer: inactive

Question: Which cytotoxicity call does the source give for `C[C@H]1CN([C@@H](C)CO)C(=O)c2cc(NC(=O)Nc3ccccc3)ccc2O[C@H]1CN(C)C(=O)Nc1ccc(C(F)(F)F)cc1` here?
Answer: inactive

Question: With `Cn1c(=O)c(F)c(Nc2ccc(I)cc2F)c2c(=O)n(C[C@@H](O)CO)cnc21` as the compound, how does the cytotoxicity call read?
Answer: active

Question: For `C[C@@H]1CCCCO[C@H](CN(C)C(=O)Nc2ccccc2)[C@@H](C)CN([C@@H](C)CO)C(=O)c2cc(NC(=O)Cc3ccccc3)ccc2O1`, which cytotoxicity call is on record?
Answer: inactive

Question: How did the cytotoxicity call turn out when `CCC(=C/[C@H](C)C/C=C/C(C)=C/[C@@H](C)C(=O)[C@@H](C)[C@H](O)[C@@H](C)C/C(C)=C/C(=O)O)/C=C/[C@@H]1OC(=O)C=C[C@@H]1C` was run?
Answer: active

Question: With `Cc1cc(C(=O)Nc2cccc3c2O[C@@H](CN(C)C(=O)Nc2ccc4c(c2)OCO4)[C@@H](C)CN([C@H](C)CO)C3=O)n(C)n1` as the compound, how does the cytotoxicity call read?
Answer: inactive

Question: `COc1ccc(CN(C)C[C@@H]2Oc3ccc(NC(=O)Nc4cccc5ccccc45)cc3CC(=O)N([C@H](C)CO)C[C@H]2C)cc1` was tested. Which cytotoxicity call did it give?
Answer: inactive

Question: Which cytotoxicity call does the source give for `CC[C@@H](C)c1ccc(NC(=O)c2cc3ccccc3o2)cc1` here?
Answer: inactive

Question: For `COc1ccc(NC(=O)N(C)C[C@@H]2Oc3ccc(NC(=O)CCCCCC(=O)Nc4ccccc4N)cc3C(=O)N([C@H](C)CO)C[C@@H]2C)cc1`, which cytotoxicity call is on record?
Answer: inactive

Question: How did the cytotoxicity call turn out when `C[C@@H]1CN([C@H](C)CO)C(=O)c2cc(NC(=O)Nc3ccc4c(c3)OCO4)ccc2O[C@@H](C)CCCCO[C@@H]1CN(C)Cc1ccc2c(c1)OCO2` was run?
Answer: inactive

Question: For `O=C(C[C@@H]1C[C@H]2c3cc(NS(=O)(=O)c4ccc(F)cc4)ccc3O[C@H]2[C@H](CO)O1)NCCN1CCCCC1`, which cytotoxicity call is on record?
Answer: inactive

Question: `C[C@@H]1CN(C)C(=O)c2cccc(NC(=O)c3ccncc3)c2O[C@H]1CN(C)Cc1ccc(Oc2ccccc2)cc1` was tested. Which cytotoxicity call did it give?
Answer: inactive

Question: `C[C@@H]1CN([C@@H](C)CO)C(=O)c2cc(NC(=O)Cn3cnnn3)ccc2O[C@@H]1CN(C)S(=O)(=O)c1ccccc1` was tested. Which cytotoxicity call did it give?
Answer: inactive

Question: How did the cytotoxicity call turn out when `CCOC(=O)[C@H]1C/C=C/C[C@H](C(=O)OCC)C(=O)O[C@H]2[C@@H](OC)O[C@H](CO)[C@@H](OC(=O)c3c(OC)cccc3OC)[C@@H]2OC1=O` was run?
Answer: inactive

Question: `C[C@@H]1CCCCO[C@H](CN(C)C)[C@H](C)CN([C@@H](C)CO)C(=O)c2cc(NC(=O)Nc3cccc4ccccc34)ccc2O1` was tested. Which cytotoxicity call did it give?
Answer: inactive

Question: `Cc1ccc(S(=O)(=O)Nc2ccc3c(c2)C(=O)N([C@H](C)CO)C[C@@H](C)[C@H](CN(C)S(=O)(=O)c2ccc(F)cc2)OCCCC[C@@H](C)O3)cc1` was tested. Which cytotoxicity call did it give?
Answer: inactive

Question: Which cytotoxicity call does the source give for `C[C@@H]1CN([C@H](C)CO)C(=O)c2cccc(NC(=O)Nc3ccc(C(F)(F)F)cc3)c2O[C@H]1CN(C)Cc1ccc(C(F)(F)F)cc1` here?
Answer: inactive

Question: `COc1ccc(S(=O)(=O)N2C[C@H](O)COC[C@@H]3O[C@@H](CC(=O)NCCCN(C)C)CC[C@H]32)cc1` was tested. Which cytotoxicity call did it give?
Answer: inactive

Question: For `C[C@@H]1CCCCO[C@@H](CN(C)CC2CCCCC2)[C@@H](C)CN([C@@H](C)CO)C(=O)c2cc(NC(=O)Nc3ccc(F)cc3)ccc2O1`, which cytotoxicity call is on record?
Answer: inactive

Question: For `COC(=O)C[C@H]1CC[C@@H]2[C@H](COC[C@@H](O)CN2S(=O)(=O)c2ccc(F)cc2)O1`, which cytotoxicity call is on record?
Answer: inactive

Question: With `C[C@H](CO)N1C[C@H](C)[C@@H](CN(C)Cc2ccc(Oc3ccccc3)cc2)Oc2ccc(NC(=O)Nc3ccc(C(F)(F)F)cc3)cc2CC1=O` as the compound, how does the cytotoxicity call read?
Answer: active

Question: `Cc1ccc(S(=O)(=O)Nc2ccc3c(c2)CC(=O)N([C@H](C)CO)C[C@H](C)[C@H](CN(C)CC2CC2)O3)cc1` was tested. Which cytotoxicity call did it give?
Answer: inactive

Question: For `CC/C(=C\C(=O)O)c1ccccc1`, which cytotoxicity call is on record?
Answer: inactive

Question: Which cytotoxicity call does the source give for `C[C@@H]1CCCCO[C@@H](CN(C)C(=O)Nc2ccccc2)[C@H](C)CN([C@H](C)CO)C(=O)c2cc(NC(=O)Nc3ccccc3)ccc2O1` here?
Answer: inactive

Question: How did the cytotoxicity call turn out when `COCCNC(=O)C[C@H]1CC[C@@H]2[C@@H](COc3ccc(NS(=O)(=O)c4ccc(Cl)cc4)cc3C(=O)N2C)O1` was run?
Answer: inactive

Question: Which cytotoxicity call does the source give for `COc1ccccc1-c1cnc2c(c1)C(=O)N([C@H](C)CO)C[C@@H](C)[C@H](CN(C)C(=O)c1cccnc1)O2` here?
Answer: inactive

Question: For `C[C@@H]1CN([C@H](C)CO)C(=O)c2cc(NC(=O)Cc3cn(C)c4ccccc34)ccc2O[C@H]1CN(C)Cc1ccc(C(F)(F)F)cc1`, which cytotoxicity call is on record?
Answer: inactive

Question: With `Cc1noc(C)c1S(=O)(=O)Nc1ccc2c(c1)CC(=O)N([C@@H](C)CO)C[C@@H](C)[C@H](CN(C)C(=O)NC(C)C)O2` as the compound, how does the cytotoxicity call read?
Answer: inactive

Question: With `C[C@@H]1CN([C@H](C)CO)C(=O)Cc2cc(NC(=O)Nc3ccc(C(F)(F)F)cc3)ccc2O[C@@H]1CN(C)C(=O)NC1CCCCC1` as the compound, how does the cytotoxicity call read?
Answer: active

Question: Which cytotoxicity call does the source give for `CC(CCC(=O)O)C1CCC2C3C(O)CC4CC(O)CCC4(C)C3CCC12C` (configuration not stated) here?
Answer: inactive

Question: `C[C@@H]1CN([C@H](C)CO)C(=O)Cc2cc(NS(=O)(=O)c3ccc(Cl)cc3)ccc2O[C@@H]1CN(C)Cc1ccc(C(F)(F)F)cc1` was tested. Which cytotoxicity call did it give?
Answer: active
